Experimental data reported in PubChem BioAssay (Tox21).
Results filed as inconclusive are left out. Calls of active or inactive are those of the source. Unless noted, the call rests on the fitted dose curve; in most records, active means well fitted cell-killing curve with a large enough effect in the repeat runs (not every such curve was filed as active); inconclusive means weak or mixed curves, or effect the other way; inactive means no such curve, though single readings can be large or run the other way.

System: not listed separately
Assay: qHTS assay to identify small molecule agonists of the farnesoid-X-receptor (FXR) signaling pathway - cell viability counter screen (AID 743218; active means well fitted cell-killing curve with a large enough effect in the repeat runs; further: nearly all actives have a fitted effect of over 45% in size)
Settings: FXR-bla HEK293T viability, CellTiter-Glo luminescence, 16 h; series mostly up to 62.6 µM
How it was run: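 Quantitative HTS counter screen measuring ATP-based viability via CellTiter-Glo luminescence in HEK 293T cells carrying a UAS-driven beta-lactamase reporter, after 16 h compound exposure at 37 C.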

Compound	outcome
CON(C)C(=O)Nc1ccc(Cl)c(Cl)c1	inactive
CC(NC(C)(C)C)C(=O)c1cccc(Cl)c1 (configuration not stated)	inactive
Cc1[nH]c(=O)n(C(C)(C)C)c(=O)c1Cl	inactive
Nc1ccccc1C(=O)O	inactive
CN1C(=O)CN=C(c2ccccc2)c2cc(Cl)ccc21	inactive
c1ccc(OP(Oc2ccccc2)Oc2ccccc2)cc1	inactive
NCC(O)c1ccc(O)cc1 (configuration not stated)	inactive
c1ccc2c(c1)Oc1ccccc1O2	inactive
CCOP(OCC)OCC	inactive
CCOP(=S)(OCC)Oc1cnc2ccccc2n1	inactive
OCCN(CCO)CCO	inactive
CCCCCOC(=O)c1ccccc1C(=O)OCCCCC	inactive
CCc1cccc(C)c1N(C(=O)CCl)C(C)COC (configuration not stated)	inactive
C1CN2CCN1CC2	inactive

Biological target: Bile acid receptor (Homo sapiens) (UniProt Q96RI1)
Assay: qHTS assay to identify small molecule agonists of the farnesoid-X-receptor (FXR) signaling pathway (AID 743220; active means well fitted activation curve with a large enough effect in the signal ratio in the repeat runs, not every such curve was filed as active; the % refers to the signal ratio)
Settings: HEK293T FXR-UAS-bla, beta-lactamase FRET ratio, 16 h; series mostly up to 62.6 µM
How it was run: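 FXR-UAS-bla HEK 293T cells carrying a UAS-driven beta-lactamase reporter were plated for 5 h at 37C/5% CO2, then exposed to DMSO-dissolved Tox21 10K compounds for 16 h at 37C. A LiveBLAzer B/G FRET substrate was loaded for 2 h at room temperature before fluorescence reading.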

Bile acid receptor (Homo sapiens), sequence (Q96RI1 whole entry, looked up): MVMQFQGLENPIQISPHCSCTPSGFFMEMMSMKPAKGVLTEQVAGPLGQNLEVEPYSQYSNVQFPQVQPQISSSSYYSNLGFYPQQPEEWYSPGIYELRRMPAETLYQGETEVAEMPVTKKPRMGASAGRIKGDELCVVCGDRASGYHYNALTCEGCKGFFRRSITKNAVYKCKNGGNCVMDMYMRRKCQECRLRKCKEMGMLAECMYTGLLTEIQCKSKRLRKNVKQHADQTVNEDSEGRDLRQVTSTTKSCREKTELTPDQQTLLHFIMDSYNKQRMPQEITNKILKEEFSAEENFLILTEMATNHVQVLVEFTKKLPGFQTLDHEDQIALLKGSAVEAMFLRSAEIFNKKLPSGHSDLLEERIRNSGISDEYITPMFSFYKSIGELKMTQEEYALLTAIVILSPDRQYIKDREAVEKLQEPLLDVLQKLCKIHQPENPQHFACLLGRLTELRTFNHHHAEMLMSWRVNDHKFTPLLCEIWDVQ

Compound	outcome
CCN(CC)c1ccccc1	inactive
[O-][Cl+2]([O-])O	inactive
CC(Oc1ccc(Cl)cc1Cl)C(=O)O (configuration not stated)	inactive
Cc1[nH]c(=O)n(C(C)(C)C)c(=O)c1Cl	inactive
Nc1ccccc1C(=O)O	inactive
CN1C(=O)CN=C(c2ccccc2)c2cc(Cl)ccc21	inactive
c1ccc2c(c1)Oc1ccccc1O2	inactive
CCOP(OCC)OCC	inactive
COC(=O)c1ccccc1C(=O)OC	inactive
CCOP(=S)(OCC)Oc1cnc2ccccc2n1	inactive
O=c1ccc(=O)[nH][nH]1	inactive
O=NN1CCCCCCC1	inactive
O=C(NC(=O)c1c(F)cccc1F)Nc1cc(Cl)c(OC(F)(F)C(F)C(F)(F)F)cc1Cl (configuration not stated)	inactive
CN(C)N=O	inactive

System: not listed separately
Assay: qHTS assay to identify small molecule antagonists of the farnesoid-X-receptor (FXR) signaling pathway - cell viability counter screen (AID 743221); further: nearly all actives have a fitted effect of over 50% in size
Settings: FXR-bla HEK293T viability, CellTiter-Glo luminescence, 16 h; series mostly up to 62.6 µM
How it was run: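 CellTiter-Glo, 30 min RT, luminescence; same wells as the LiveBLAzer FRET read. Cells: FXR-UAS-bla HEK 293T. Treatment: compound with chenodeoxycholic acid 50 uM final, 16 h at 37 C.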

Compound	outcome
CCN(CC)c1ccccc1	inactive
CC(C)OC(=O)Nc1ccccc1	inactive
CC(=O)C=C(C)C	inactive
c1cc2c3c(cccc3c1)CC2	inactive
O=C(O)c1ccccn1	inactive
CCC(C)(CC)c1cc(NC(=O)c2c(OC)cccc2OC)on1	inactive
[O-][Cl+2]([O-])O	inactive
CC(Oc1ccc(Cl)cc1Cl)C(=O)O (configuration not stated)	inactive
CON(C)C(=O)Nc1ccc(Cl)c(Cl)c1	inactive
Clc1cccc(Cl)c1Cl	inactive
CC(NC(C)(C)C)C(=O)c1cccc(Cl)c1 (configuration not stated)	inactive
CC(C)C#N	inactive
ClCCBr	inactive
Cc1[nH]c(=O)n(C(C)(C)C)c(=O)c1Cl	inactive
Nc1ccccc1C(=O)O	inactive
CN1C(=O)CN=C(c2ccccc2)c2cc(Cl)ccc21	inactive
c1ccc(OP(Oc2ccccc2)Oc2ccccc2)cc1	inactive
Oc1ccccc1Cl	inactive
NCC(O)c1ccc(O)cc1 (configuration not stated)	inactive

Compound	outcome
c1ccc2c(c1)Oc1ccccc1O2	inactive
Cc1cc(-c2cc(C)c(N)c(C)c2)cc(C)c1N	inactive
Cc1ccc(N)cc1Cl	inactive
CCOP(OCC)OCC	inactive
COC(=O)c1ccccc1C(=O)OC	inactive
CCOP(=S)(OCC)Oc1cnc2ccccc2n1	inactive
O=c1ccc(=O)[nH][nH]1	inactive
Cn1cc(-c2ccccc2)c(=O)c(-c2cccc(C(F)(F)F)c2)c1	inactive
C#CCN(C)[C@H](C)Cc1ccccc1	inactive
O=NN1CCCCCCC1	inactive
O=C(NC(=O)c1c(F)cccc1F)Nc1cc(Cl)c(OC(F)(F)C(F)C(F)(F)F)cc1Cl (configuration not stated)	inactive
CN(C)N=O	inactive
OCCN(CCO)CCO	inactive
CCCCOC(=O)c1ccccc1C(=O)OCCCC	inactive
CCCCCOC(=O)c1ccccc1C(=O)OCCCCC	inactive
[N-]=[N+]=[N-]	inactive
CCc1cccc(C)c1N(C(=O)CCl)C(C)COC (configuration not stated)	inactive
C1CN2CCN1CC2	inactive

Biological target: Vitamin D3 receptor (Homo sapiens) (UniProt P11473)
Assay: qHTS assay to identify small molecule agonists of the vitamin D receptor (VDR) signaling pathway (AID 743222; calls by dose curve)
Settings: HEK293T VDR-UAS-bla, beta-lactamase FRET ratio, 16 h; series mostly up to 63.5 µM
How it was run: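 Tox21 cell reporter format: VDR-bla line, 16 h compound exposure in 5% CO2 at 37C, then fluorescence intensity after 2 h with LiveBLAzer B/G FRET substrate.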

Vitamin D3 receptor (Homo sapiens), sequence (P11473 whole entry, looked up): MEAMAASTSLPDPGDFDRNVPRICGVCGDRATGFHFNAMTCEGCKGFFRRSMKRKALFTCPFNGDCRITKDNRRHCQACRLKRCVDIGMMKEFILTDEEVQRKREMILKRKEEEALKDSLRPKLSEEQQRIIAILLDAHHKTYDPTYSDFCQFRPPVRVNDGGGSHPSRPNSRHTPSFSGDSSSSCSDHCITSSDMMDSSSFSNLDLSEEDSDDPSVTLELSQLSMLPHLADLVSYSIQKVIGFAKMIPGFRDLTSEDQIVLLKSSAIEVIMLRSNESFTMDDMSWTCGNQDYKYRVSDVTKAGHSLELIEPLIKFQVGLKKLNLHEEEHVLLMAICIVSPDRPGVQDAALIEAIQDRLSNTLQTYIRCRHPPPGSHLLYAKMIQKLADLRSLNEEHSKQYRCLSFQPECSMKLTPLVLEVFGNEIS

Compound	outcome
CCN(CC)c1ccccc1	inactive
CC(C)OC(=O)Nc1ccccc1	inactive
CC(=O)C=C(C)C	inactive
CCC(C)(CC)c1cc(NC(=O)c2c(OC)cccc2OC)on1	inactive
[O-][Cl+2]([O-])O	inactive
CC(Oc1ccc(Cl)cc1Cl)C(=O)O (configuration not stated)	inactive
CON(C)C(=O)Nc1ccc(Cl)c(Cl)c1	inactive
Clc1cccc(Cl)c1Cl	inactive
CC(NC(C)(C)C)C(=O)c1cccc(Cl)c1 (configuration not stated)	inactive
Nc1ccccc1C(=O)O	inactive
CN1C(=O)CN=C(c2ccccc2)c2cc(Cl)ccc21	inactive
c1ccc(OP(Oc2ccccc2)Oc2ccccc2)cc1	inactive
Oc1ccccc1Cl	inactive
NCC(O)c1ccc(O)cc1 (configuration not stated)	inactive
c1ccc2c(c1)Oc1ccccc1O2	inactive
Cc1cc(-c2cc(C)c(N)c(C)c2)cc(C)c1N	inactive
Cc1ccc(N)cc1Cl	inactive
COC(=O)c1ccccc1C(=O)OC	inactive
O=c1ccc(=O)[nH][nH]1	inactive
C#CCN(C)[C@H](C)Cc1ccccc1	inactive
O=C(NC(=O)c1c(F)cccc1F)Nc1cc(Cl)c(OC(F)(F)C(F)C(F)(F)F)cc1Cl (configuration not stated)	inactive
CN(C)N=O	inactive
CCCCOC(=O)c1ccccc1C(=O)OCCCC	inactive
CCCCCOC(=O)c1ccccc1C(=O)OCCCCC	inactive
[N-]=[N+]=[N-]	inactive
CCc1cccc(C)c1N(C(=O)CCl)C(C)COC (configuration not stated)	inactive
C1CN2CCN1CC2	inactive
